PLK1 PBD inh: inhibitors of human PLK1 polo-box domain binding; P53350; Plk1 PBD binding of FITC phosphopeptide, fluorescence polarization; Potency, µM, most hits filed as inhibitors; 2.8% of 360,000 active; AID 720504; note: series mostly up to about 57 µM; nearly all actives have a fitted effect of over 65% in size
Target sequence (P53350 whole entry, looked up, the tested form may be a part): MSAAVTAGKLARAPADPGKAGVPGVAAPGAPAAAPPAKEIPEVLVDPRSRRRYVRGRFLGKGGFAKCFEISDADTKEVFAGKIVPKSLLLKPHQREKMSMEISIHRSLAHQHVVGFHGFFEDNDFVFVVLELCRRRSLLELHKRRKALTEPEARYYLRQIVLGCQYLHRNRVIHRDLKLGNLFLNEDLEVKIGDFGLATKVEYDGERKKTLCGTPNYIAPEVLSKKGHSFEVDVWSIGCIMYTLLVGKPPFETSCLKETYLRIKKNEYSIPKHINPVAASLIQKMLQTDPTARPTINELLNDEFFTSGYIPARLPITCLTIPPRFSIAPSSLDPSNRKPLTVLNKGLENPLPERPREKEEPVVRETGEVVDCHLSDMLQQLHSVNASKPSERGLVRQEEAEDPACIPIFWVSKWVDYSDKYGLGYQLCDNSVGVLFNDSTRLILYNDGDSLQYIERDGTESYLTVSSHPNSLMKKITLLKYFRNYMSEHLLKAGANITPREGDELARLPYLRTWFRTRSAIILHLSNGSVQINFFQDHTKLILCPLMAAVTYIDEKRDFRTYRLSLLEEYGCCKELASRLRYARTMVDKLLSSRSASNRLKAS
HP1b binding inh: HP1-beta chromodomain-methylated histone interaction inhibition | 0.56% of 390,000 active | Potency, µM (titrated, usually from 114 µM), most hits filed as inhibitors | AlphaScreen HP1-beta / biotin-H3K9me3 peptide binding | P83916; note: nearly all actives have a fitted effect of over 70% in size
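HP1-beta protein (50 nM final) preincubated 30 min at room temperature with biotinylated H3(1-18)K9me3 peptide (50 nM) in PBS pH 7.4, 0.01% Tween-20, then compound added for 30 min. AlphaScreen streptavidin donor/nickel chelate acceptor beads (10 ug/mL final), 30 min dark, luminescence read.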
BAZ2B inh: BAZ2B (human) inhibition; Q9UIF8; Potency, µM (top dose mostly 114 µM), actives largely listed as inhibitors; AID 504333; 4.4% of 360,000 active; AlphaScreen BAZ2B-H3K14Ac peptide displacement; note: nearly all actives have a fitted effect of over 60% in size
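Inhibition is scored as reduced AlphaScreen emission. The BAZ2B/b-H3(5-23)K14Ac complex (50 nM each) in PBS pH 7.4, 0.01% Tween-20 meets compound (up to 110 uM) for 30 min at RT before bead addition.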
JMJD2A Tudor inh: blocks the human JMJD2A Tudor domain; 4.4% of 390,000 active; Potency, µM (titrated, usually from 114 µM), most hits filed as inhibitors; AlphaScreen JMJD2A-Tudor / H3K4me3 peptide binding; AID 504339; note: nearly all actives have a fitted effect of over 50% in size
PI5P4Ka inh: blocks human PI5P4K alpha kinase activity | P48426 | PI5P4Kalpha enzyme, ADP-Glo luminescence, 60 min; hits give low values | 1.2% of 330,000 active | max response, % | AID 652105; active = max response of -50% or lower; inconclusive = between -30% and -50%; inactive = -30% or higher; note: value at the top dose of about 77 µM
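Reactions run in 0.038 M HEPES pH 7.4, 0.28 mM EGTA, 0.1% CHAPS and 5% DMSO, with PI5P4Kalpha, substrate, compound and 5 microM ATP final, one hour at room temperature. Readout is ADP-Glo luminescence.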
G9a block: blocks human histone lysine methyltransferase G9a; Q96KQ7; G9a H3K9 monomethylation, AlphaScreen, 2 h; Potency, µM (highest dose often 102 µM), hits mostly inhibitors; 8.8% of 350,000 active; AID 504332; note: nearly all actives have a fitted effect of over 75% in size
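AlphaScreen read-out: biotin-H3K9 peptide (500 nM) methylation by 20 nM enzyme with 20 uM SAM, 2 h at room temperature after 15 min compound preincubation; anti-monomethyl H3K9 antibody plus donor/acceptor beads, 10 min dark.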
A number is an active result; i = inactive; ? = inconclusive; nt = not tested or not shown; [ ] = remark or other dose. Hits are enriched below; roughly 12% of the tested compounds scored in any of these assays. Unless noted, calls come from the whole dose curve; as a rule, active = well fitted curve in the direction sought with a large enough effect; inconclusive = small, poorly fitted or top-dose-only effect, or another doubt; inactive = no such curve, though single readings can be large; an effect the other way counts as inactive or inconclusive.

SMILES	PLK1 PBD inh	HP1b binding inh	BAZ2B inh	JMJD2A Tudor inh	PI5P4Ka inh	G9a block
Cc1cccc(N2CCN(C(=O)CS(=O)(=O)c3cccc4nsnc34)CC2C)c1 (configuration not stated)	nt	i	i	i	nt	i
CN(C(=O)COC(=O)c1ccc(Cl)s1)C1(C#N)CCCCC1	i	i	i	i	i	i
O=C(NC1CCCC1)C(c1ccccn1)N(C(=O)c1csnn1)C1CCCCC1 (configuration not stated)	27µM	i	i	?	i	i
COc1ccc(OC)c(-c2nnc(NC(=O)C(C)Sc3nncn3C)s2)c1 (configuration not stated)	i	i	i	i	i	32µM
COc1ccc(/C=C/c2n[nH]c(=O)c(C#N)c2C)cc1	i	i	i	i	i	44.7µM
O=C(O)C(Cc1ccnc2ccccc12)=NO	i	i	nt	3.2µM	i	nt
COc1ccc(Nc2nc3c(C)cccn3c(=O)c2C=O)cc1	i	i	i	i	i	i
COc1ccc2c(c1)C(C)CC(C)(C)N2C(=O)NC1CCCCC1 (configuration not stated)	i	i	?	i	i	45µM
CC(=O)N1c2ccc(S(=O)(=O)N(C)CC(=O)NC3CCCC3)cc2CC1C (configuration not stated)	i	i	i	i	i	i
CCOC(=O)CN1C(=O)N[C@H](c2ccc(Br)cc2)C(C(C)=O)=C1C	i	i	i	i	i	45µM
O=S(=O)(c1cccc2ccccc12)N1CCCCC1	i	i	i	i	i	nt
Cc1cccc(NC(=O)c2cc(S(=O)(=O)N3CCc4ccccc43)ccc2F)c1C	nt	i	i	i	nt	i
CC1=NC(=O)C(N=Nc2ccccc2C(=O)O)N1c1ccccc1 (configuration not stated)	?	i	28µM	?	?	i[12.7 µM]
Cc1cccc(OCCCCNCc2ccccc2)c1	i	?	50µM	i[11.4 µM]	i	13µM
COc1ccc(C(=O)NC(=S)N2CCOCC2)cc1OC	i	i	i	i	i	50.1µM
O=C(CN1CCN(c2ccccn2)CC1)Nc1cccc(Br)c1	i	i	i	i	i	45µM
CC1Sc2ccc(C(=O)N3CCCC(C(F)(F)F)C3)cc2NC1=O (configuration not stated)	i	i	i	i	i	i
C[C@@H](NC(=O)[C@@H]1Cc2ccccc2CN1)C(=O)Nc1ccc2c(c1)OCCO2	3.36µM	i	?	?	i	i
N#Cc1cc2c(OCC(O)CN3CCN(C(c4ccccc4)c4ccccc4)CC3)cccc2[nH]1 (configuration not stated)	nt	nt	nt	nt	nt	i
O=C(c1ccccc1)N(Cc1ccccc1)Cc1ccccc1	i	i	i	i	i	i[0.501 µM]
CN1CCC2(CC1)N=C(c1ccc(F)cc1)C(=S)N2C(=O)c1ccccc1	?	?	i	?	i	22.4µM
COc1ccc(CN2C(=O)c3cccnc3C2Nc2ccc(OC)c(Cl)c2)cc1 (configuration not stated)	i	i	?	50.1µM	nt	?
Cc1ccc2oc3c(c(=O)c2c1)C(c1ccc(F)cc1)N(CCCN1CCOCC1)C3=O (configuration not stated)	nt	nt	i	nt	nt	45µM
COc1ccc(-c2c[n+]3c4n2CCCCC4=C(c2ccccc2)C3)cc1	i	i	56µM	40µM	i	14µM
O=C1N[C@@H](Cc2c[nH]c3ccccc23)C(=O)N[C@H]1Cc1ccccc1	i	i	nt	i	i	nt
SMILES	PLK1 PBD inh	HP1b binding inh	BAZ2B inh	JMJD2A Tudor inh	PI5P4Ka inh	G9a block
CCOc1ccc(C(=S)N2CCCC2)cc1OCC	?	i	i	i	?	10µM
CCn1c(Cl)c(C=O)s/c1=N\S(=O)(=O)c1ccccc1	12µM	i	i	i[11.4 µM]	i	45µM
COc1ccc(C(CNS(=O)(=O)c2cccc(F)c2)N2CCCC2)cc1 (configuration not stated)	i	i	nt	i	i	nt
CCc1cc(OCCOCCN(C)C)ccc1Cl	i	?	?	2.24µM	i	?
CCc1ccc(CCC(=O)Nc2ccc(OC)cc2)o1	i	i	i	?	i	i
CC(C)[C@H]1CN=C2N(CCNC(=O)CCC3CCCCC3)[C@H](Cc3ccc(O)cc3)CN21	27µM	i	i	?	?	i
Cc1ccc(C(=O)Nc2ccc3c4c(cccc24)CC3)cc1[N+](=O)[O-]	i	i	i	i	i	i
CC(=O)N(c1ccc2oc(=O)sc2c1)S(=O)(=O)c1cccs1	?	i	i	?	i	?
Cc1cc(C)cc(OCCCCn2cncn2)c1	i	?	?	28µM	i	10µM
COc1ccccc1-c1nnc(SC/C(O)=C(\C#N)c2nc3ccccc3[nH]2)n1C1CCCCC1	?	?	i	89µM	?	32µM
COc1cc(OC)cc(C(=O)NCC(=O)N2CCN(c3ccc(O)cc3)CC2)c1	i	?	i	22.4µM	i	22.4µM
Cc1nonc1NC(=O)CSc1ccc(-c2ccccc2)nn1	i	i	i	i	nt	i
Cn1cc(C(=O)NCCc2ccccc2)c(=O)c2cc(S(=O)(=O)N3CCCCC3)ccc21	nt	i	nt	i	nt	i
Oc1ccc2oc3c(c2c1C=NCc1ccncc1)CCCC3	?	i	i	i	i	71µM
COc1cccc(N2CC(C(=O)Nc3nnc(SCCC4OCCO4)s3)CC2=O)c1 (configuration not stated)	?	i	i	i	?	28µM
O=c1[nH]n2c(C(F)(F)F)cc(C3CC3)nc2c1N=Nc1ccccc1	i	i	?	?	i	i
COc1cccc(NC(=O)C2CCCN2S(=O)(=O)c2ccc3nc(-c4ccccc4)[nH]c3c2)c1 (configuration not stated)	nt	i	i	i	nt	i
COc1ccc(CNc2ccc3cc(S(=O)(=O)N4CCCCC4)ccc3n2)cc1	nt	i	i	i	nt	11µM
Cc1nc(Nc2cccc(Cl)c2)c2oc3ccccc3c2n1	i	i	i	i	i	70.8µM
CCCOC(=O)C(=O)NNc1ccccc1	i	i	i	i	i	40µM
O=C1CCC[C@@H]2C[C@@]3(C[C@@H]4CCN1[C@H]24)Nc1cc(Cl)ccc1NC3=NC1CCCCC1	i	i	nt	i	i	nt
Fc1ccc(NCc2cccnc2)cc1F	i	i	?	79µM	nt	?
O=[N+]([O-])c1cc(C(F)(F)F)ccc1NCCNC(=S)Nc1ccc(Cl)cc1	i	i	20µM	?	nt	28µM
C/[N+]([O-])=C\CC(=O)c1ccc(-c2ccccc2)cc1	21µM	i	i	32µM	i	14µM
O=C(CCN1C(=O)/C(=C/c2ccccc2Cl)SC1=S)N1CCCC1	i	?	25µM	?	i	i
S=C(NCc1cccc(Cl)c1)NCc1ccco1	?	i	i	i	i	nt
COc1ccc(NS(=O)(=O)c2cc(NC(=O)c3ccc(=O)[nH]c3)ccc2N2CCCC2)cc1	i	i	39.8µM	?	i	nt
Cc1ccccc1Nc1nc(CSc2nnc(-c3ccoc3C)n2C)cs1	i	i	?	i	i	39.8µM
S=C(NCc1ccccn1)Nc1cccc(Cl)c1	i	i	i	?	i	i[0.501 µM]
COc1cccc(-c2n[nH]c3c2CCC3)c1	i	i	i	i	i	i
